Data from PubChem BioAssay (Tox21).
Results filed as inconclusive are left out. The source made the active and inactive calls. Unless noted, the call rests on the fitted dose curve; in most records, active means well fitted curve in the direction sought with a large enough effect in the repeat runs; inconclusive means weak or mixed curves; inactive means no such curve, though single readings can be large; an effect the other way counts as inactive or inconclusive.

Tests used:
[1] = biological target: Thyrotropin-releasing hormone receptor (Homo sapiens) (UniProt P34981); test: qHTS assay to identify small molecule agonists of the thyrotropin-releasing hormone receptor (TRHR) signaling pathway (AID 1346891; calls by dose curve;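 further: HEK293 cells expressing TRHR with calcium dye readout; series mostly up to about 58 µM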)
How it was run: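 HEK293/TRHR cells, 1500 per well, 18 h 37 °C; Ca dye 2 h 37 °C; pin-tool compound addition (agonist mode); kinetic fluorescence 3 min, 1 s reads; 15 concentrations, triplicate.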

[2] = Human pregnane X receptor (PXR) small molecule agonists, qHTS cell viability counter screen (AID 1346977); further: nearly all actives have a fitted effect of over 50% in size; further: potency means the concentration at half of the fitted maximal effect
How it was run: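 Fluorescence read-out (CellTiter-Fluor) of viability in PXR-Luc HepG2 cells, multiplexed with the luciferase agonist read. Compounds in DMSO added after 5hr plating; 24hr total exposure at 37C, 5% CO2.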

[3] = Caspase-3/7 induction in HepG2 cells by small molecules, qHTS assay (AID 1346978); further: nearly all actives have a fitted effect of over 15% in size
How it was run: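 Caspase-3/7 induction was measured by Caspase-Glo 3/7 luminescence (30 min, room temperature) after a 17 hr compound exposure of wild-type HepG2 cells seeded at 2,000 per well and pre-incubated 5 hr.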

[4] = Caspase-3/7 induction in HepG2 cells by small molecules, qHTS cell viability counter screen (AID 1346981); further: nearly all actives have a fitted effect of over 30% in size; further: potency means the concentration at half of the fitted maximal effect
How it was run: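 In this quantitative HTS counter screen, compounds delivered in DMSO were left on unmodified HepG2 cells for 16 hr at 37 C. Viability was then determined fluorometrically with CellTiter-Fluor, in parallel with caspase-3/7 induction in the same wells.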

[5] = biological target: Nuclear receptor subfamily 1 group I member 2 (Homo sapiens) (UniProt O75469); test: Human pregnane X receptor (PXR) small molecule agonists, qHTS assay (AID 1346982); further: nearly all actives have a fitted effect of over 35% in size; further: potency means the concentration at half of the fitted maximal effect
How it was run: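 Reporter HepG2 cells expressing PXR-Luc are cultured in charcoal-stripped FBS (5%), treated with compounds for 24 hr at 37 C, and assayed by ONE-Glo luminescence after 30 min at room temperature.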

[6] = biological target: Nuclear receptor subfamily 1 group I member 2 (Rattus norvegicus) (UniProt Q9R1A7); test: Rat pregnane X receptor (rPXR) activation by small molecules, qHTS assay (AID 1346983); conditions: rPXR luciferase reporter cells, One-Glo luminescence, 24 h; max activation: hits give high values; further: nearly all actives have a fitted effect of over 20% in size
How it was run: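 Luminescent readout (One-Glo luciferase, 30 min room temperature) followed 24 hr compound treatment at 37 C of rPXR cells plated 2,000 per well and preincubated 5hr; qHTS format with compounds delivered in DMSO.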

[7] = biological target: Nuclear receptor subfamily 1 group I member 2 (Homo sapiens) (UniProt O75469); test: CYP3A4 induction through human pregnane X receptor (PXR) by small molecules, qHTS assay (AID 1346984); further: nearly all actives have a fitted effect of over 40% in size; further: potency means the concentration at half of the fitted maximal effect
How it was run: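 Induction measured in HepG2-based DPX-2 cells co-expressing human PXR and a CYP3A4 promoter-driven luciferase. After a 24-hour compound exposure, cells received CYP3A4 luciferin substrate at 3uM final for 3 hours, and light output was then recorded.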

[8] = biological target: Nuclear receptor subfamily 1 group I member 2 (Homo sapiens) (UniProt O75469); test: Human pregnane X receptor (PXR) activation by small molecules, qHTS assay (AID 1346985); further: nearly all actives have a fitted effect of over 40% in size; further: potency means the concentration at half of the fitted maximal effect
How it was run: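 DPX-2 cells (HepG2 co-transfected with a PXR response element and a CYP3A4-promoter luciferase construct) were seeded at 2,000 per well, rested 5 hr at 37C, then exposed to DMSO-dissolved compounds for 24 hr. Activation was read as luciferase luminescence.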

[9] = biological target: Cytochrome P450 1A2 (Homo sapiens) (UniProt P05177); test: Cytochrome P450 Family 1 Subfamily A Member 2 (CYP1A2) small molecule antagonists: luciferase reporter qHTS assay (AID 1671199); further: nearly all actives have a fitted effect of over 50% in size; further: potency means the concentration at half of the fitted maximal effect
How it was run: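 Steps: enzyme-substrate mix dispensed; test compounds and furafylline control pinned in; 10 min room temperature; NADPH regeneration solution added, 1 h; reaction stopped with luciferin detection reagent; luminescence read after 20 min.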

[10] = biological target: Voltage-gated inwardly rectifying potassium channel KCNH2 (Homo sapiens) (UniProt Q12809); test: Human Ether-a-go-go-Related Gene (hERG) channel small molecule antagonists: fluorescence cell-based qHTS assay (AID 1671200); further: nearly all actives have a fitted effect of over 50% in size; further: potency means the concentration at half of the fitted maximal effect
How it was run: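 Read-out: thallium influx as a surrogate for potassium, tracked as fluorescence (480 nm ex/540 nm em) every second for 2 min after Stimulus Buffer addition in dye-loaded hERG-U2OS cells.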

[11] = biological target: Cytochrome P450 3A4 (Homo sapiens) (UniProt P08684); test: Cytochrome P450 Family 3 Subfamily A Member 4 (CYP3A4) small molecule antagonists: luciferase reporter qHTS assay (AID 1671201); further: nearly all actives have a fitted effect of over 50% in size; further: potency means the concentration at half of the fitted maximal effect
How it was run: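 Luminescent readout (RLU) proportional to CYP3A4 activity, from luciferin generated off a proluciferin substrate. Enzyme–substrate mix plus compound 10 min at room temp, NADPH regeneration 1 h, detection reagent 20 min.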

[12] = Caspase-3/7 induction in CHO-K1 cells by small molecules, qHTS cell viability counter screen (AID 1346979); further: nearly all actives have a fitted effect of over 35% in size; further: potency means the concentration at half of the fitted maximal effect
How it was run: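 CHO-K1 wt, 1,500 cells/well; 5hr pre-incubation 37C/5% CO2; compound pin transfer (DMSO); 16hr exposure; CellTiter-Fluor added, 1hr, fluorescence read.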

[13] = Caspase-3/7 induction in CHO-K1 cells by small molecules, qHTS assay (AID 1346980); further: nearly all actives have a fitted effect of over 15% in size
How it was run: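 Luminescent Caspase-Glo 3/7 read (30min, room temperature) quantified apoptosis induction. Cells were wild-type CHO-K1, treated with compound for 17hr at 37 C and 5% CO2.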

[14] = biological target: Cytochrome P450 2C19 (Homo sapiens) (UniProt P33261); test: Cytochrome P450 Family 2 Subfamily C Member 19 (CYP2C19) small molecule antagonists: luciferase reporter qHTS assay (AID 1671197); further: nearly all actives have a fitted effect of over 65% in size; further: potency means the concentration at half of the fitted maximal effect
How it was run: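 Inhibition of CYP2C19 was scored from loss of luminescence in a P450-Glo proluciferin substrate assay, NADPH-started and run 1 h at 37C, with ketoconazole as positive control.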

[15] = biological target: Cytochrome P450 2C9 (Homo sapiens) (UniProt P11712); test: Cytochrome P450 Family 2 Subfamily C Member 9 (CYP2C9) small molecule antagonists: luciferase reporter qHTS assay (AID 1671198); further: nearly all actives have a fitted effect of over 50% in size; further: potency means the concentration at half of the fitted maximal effect
How it was run: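 Enzyme-substrate mix preincubated with compound 10 min at room temperature; reaction started with NADPH regeneration solution, 1 h 37C. Luminescent luciferin product read after 20 min detection reagent.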

[16] = biological target: Cytochrome P450 2D6 (Homo sapiens) (UniProt P10635); test: Cytochrome P450 Family 2 Subfamily D Member 6 (CYP2D6) small molecule antagonists: luciferase reporter qHTS assay (AID 1671196); further: nearly all actives have a fitted effect of over 50% in size; further: potency means the concentration at half of the fitted maximal effect
How it was run: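 Test chemicals meet CYP2D6 plus proluciferin substrate (10 min, RT); NADPH regenerating solution then drives turnover for 1 h. Detection reagent halts the reaction; luminescence measured after 20 min.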
On the % scale 0 is the no-effect control and ±100 the full control effect.

Cytochrome P450 2C19 (Homo sapiens), sequence (P33261 whole entry, looked up): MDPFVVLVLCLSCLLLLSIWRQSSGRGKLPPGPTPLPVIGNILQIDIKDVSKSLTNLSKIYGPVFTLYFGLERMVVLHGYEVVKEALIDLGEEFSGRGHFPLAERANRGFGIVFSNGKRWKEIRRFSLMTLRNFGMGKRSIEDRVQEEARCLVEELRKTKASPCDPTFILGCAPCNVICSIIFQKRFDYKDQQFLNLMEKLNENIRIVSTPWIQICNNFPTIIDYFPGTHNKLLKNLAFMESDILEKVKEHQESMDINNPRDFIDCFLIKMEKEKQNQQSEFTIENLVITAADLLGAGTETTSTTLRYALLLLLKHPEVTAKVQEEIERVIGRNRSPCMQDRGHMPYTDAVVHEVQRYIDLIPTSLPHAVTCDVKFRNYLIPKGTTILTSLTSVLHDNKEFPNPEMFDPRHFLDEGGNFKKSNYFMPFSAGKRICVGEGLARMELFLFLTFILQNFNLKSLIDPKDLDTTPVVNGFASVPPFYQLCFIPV
Cytochrome P450 2D6 (Homo sapiens), sequence (P10635 whole entry, looked up): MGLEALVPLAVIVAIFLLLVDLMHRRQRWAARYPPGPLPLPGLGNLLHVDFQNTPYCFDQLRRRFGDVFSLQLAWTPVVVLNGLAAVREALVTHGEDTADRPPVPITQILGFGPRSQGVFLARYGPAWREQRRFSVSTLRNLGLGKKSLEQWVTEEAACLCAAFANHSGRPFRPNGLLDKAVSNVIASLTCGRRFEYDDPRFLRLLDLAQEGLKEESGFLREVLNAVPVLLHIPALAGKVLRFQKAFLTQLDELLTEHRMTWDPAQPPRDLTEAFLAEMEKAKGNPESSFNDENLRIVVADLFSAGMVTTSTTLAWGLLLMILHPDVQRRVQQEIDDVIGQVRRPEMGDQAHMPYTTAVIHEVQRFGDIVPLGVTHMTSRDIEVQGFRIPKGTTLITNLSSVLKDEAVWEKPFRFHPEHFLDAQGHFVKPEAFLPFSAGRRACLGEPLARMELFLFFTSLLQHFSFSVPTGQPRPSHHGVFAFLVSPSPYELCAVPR
Cytochrome P450 3A4 (Homo sapiens), sequence (P08684 whole entry, looked up): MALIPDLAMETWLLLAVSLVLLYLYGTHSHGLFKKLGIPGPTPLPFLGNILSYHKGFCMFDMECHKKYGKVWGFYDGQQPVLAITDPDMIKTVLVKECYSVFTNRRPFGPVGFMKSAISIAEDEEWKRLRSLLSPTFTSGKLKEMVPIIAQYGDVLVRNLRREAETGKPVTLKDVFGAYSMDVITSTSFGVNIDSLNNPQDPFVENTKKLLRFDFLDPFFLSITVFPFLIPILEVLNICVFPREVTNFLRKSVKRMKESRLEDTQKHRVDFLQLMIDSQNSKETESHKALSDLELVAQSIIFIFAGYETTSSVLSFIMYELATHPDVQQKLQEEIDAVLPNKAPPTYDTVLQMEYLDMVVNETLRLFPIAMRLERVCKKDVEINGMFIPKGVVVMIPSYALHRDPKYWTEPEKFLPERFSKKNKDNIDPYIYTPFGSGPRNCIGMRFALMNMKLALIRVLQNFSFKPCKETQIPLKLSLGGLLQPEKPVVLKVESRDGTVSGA
Cytochrome P450 2C9 (Homo sapiens), sequence (P11712 whole entry, looked up): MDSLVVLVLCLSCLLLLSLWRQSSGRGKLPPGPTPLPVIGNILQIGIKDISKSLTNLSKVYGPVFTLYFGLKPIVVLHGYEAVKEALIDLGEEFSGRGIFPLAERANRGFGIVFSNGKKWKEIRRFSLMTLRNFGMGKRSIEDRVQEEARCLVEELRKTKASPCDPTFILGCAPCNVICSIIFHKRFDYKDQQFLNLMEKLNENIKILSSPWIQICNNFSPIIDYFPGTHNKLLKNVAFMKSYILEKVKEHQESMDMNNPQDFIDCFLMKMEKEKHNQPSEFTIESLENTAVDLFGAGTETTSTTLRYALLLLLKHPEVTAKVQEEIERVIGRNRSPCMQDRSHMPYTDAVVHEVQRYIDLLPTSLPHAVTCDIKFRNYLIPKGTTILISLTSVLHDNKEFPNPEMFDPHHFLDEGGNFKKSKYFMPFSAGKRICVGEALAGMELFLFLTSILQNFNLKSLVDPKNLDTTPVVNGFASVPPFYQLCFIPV
Nuclear receptor subfamily 1 group I member 2 (Homo sapiens), sequence (O75469 whole entry, looked up): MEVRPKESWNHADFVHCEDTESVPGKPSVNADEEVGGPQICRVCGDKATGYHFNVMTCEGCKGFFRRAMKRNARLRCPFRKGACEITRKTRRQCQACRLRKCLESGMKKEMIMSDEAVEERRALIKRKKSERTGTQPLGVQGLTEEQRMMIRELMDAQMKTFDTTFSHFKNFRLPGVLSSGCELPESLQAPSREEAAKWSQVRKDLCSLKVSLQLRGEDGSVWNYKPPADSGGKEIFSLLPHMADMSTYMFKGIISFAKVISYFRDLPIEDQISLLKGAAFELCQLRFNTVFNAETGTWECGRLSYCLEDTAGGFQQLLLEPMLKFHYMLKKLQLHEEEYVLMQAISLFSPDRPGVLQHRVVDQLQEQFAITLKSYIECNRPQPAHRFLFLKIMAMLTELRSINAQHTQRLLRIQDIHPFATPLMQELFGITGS
Thyrotropin-releasing hormone receptor (Homo sapiens), sequence (P34981 whole entry, looked up): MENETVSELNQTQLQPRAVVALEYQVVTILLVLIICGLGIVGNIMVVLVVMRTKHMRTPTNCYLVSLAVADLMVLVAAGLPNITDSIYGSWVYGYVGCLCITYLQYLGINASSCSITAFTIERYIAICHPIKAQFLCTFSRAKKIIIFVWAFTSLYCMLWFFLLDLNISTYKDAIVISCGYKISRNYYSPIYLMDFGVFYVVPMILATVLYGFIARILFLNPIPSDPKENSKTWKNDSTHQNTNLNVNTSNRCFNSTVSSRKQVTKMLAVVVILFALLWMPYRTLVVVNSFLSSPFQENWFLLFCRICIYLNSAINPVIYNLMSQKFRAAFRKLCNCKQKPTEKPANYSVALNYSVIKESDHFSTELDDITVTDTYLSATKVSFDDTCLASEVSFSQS
Cytochrome P450 1A2 (Homo sapiens), sequence (P05177 whole entry, looked up): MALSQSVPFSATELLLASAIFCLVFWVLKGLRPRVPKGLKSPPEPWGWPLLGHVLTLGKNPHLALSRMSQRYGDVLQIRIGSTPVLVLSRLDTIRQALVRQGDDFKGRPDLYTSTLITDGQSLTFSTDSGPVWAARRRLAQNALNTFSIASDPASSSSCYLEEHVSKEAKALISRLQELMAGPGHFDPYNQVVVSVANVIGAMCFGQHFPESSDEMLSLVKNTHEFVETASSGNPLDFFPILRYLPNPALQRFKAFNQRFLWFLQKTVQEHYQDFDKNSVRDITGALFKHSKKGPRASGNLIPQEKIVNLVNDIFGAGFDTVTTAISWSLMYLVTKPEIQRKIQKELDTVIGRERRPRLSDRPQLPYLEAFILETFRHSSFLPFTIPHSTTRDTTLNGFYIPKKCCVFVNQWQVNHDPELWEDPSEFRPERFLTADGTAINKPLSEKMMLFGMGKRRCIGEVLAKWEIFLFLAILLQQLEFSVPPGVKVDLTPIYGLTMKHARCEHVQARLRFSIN
Voltage-gated inwardly rectifying potassium channel KCNH2 (Homo sapiens), sequence (Q12809 whole entry, looked up): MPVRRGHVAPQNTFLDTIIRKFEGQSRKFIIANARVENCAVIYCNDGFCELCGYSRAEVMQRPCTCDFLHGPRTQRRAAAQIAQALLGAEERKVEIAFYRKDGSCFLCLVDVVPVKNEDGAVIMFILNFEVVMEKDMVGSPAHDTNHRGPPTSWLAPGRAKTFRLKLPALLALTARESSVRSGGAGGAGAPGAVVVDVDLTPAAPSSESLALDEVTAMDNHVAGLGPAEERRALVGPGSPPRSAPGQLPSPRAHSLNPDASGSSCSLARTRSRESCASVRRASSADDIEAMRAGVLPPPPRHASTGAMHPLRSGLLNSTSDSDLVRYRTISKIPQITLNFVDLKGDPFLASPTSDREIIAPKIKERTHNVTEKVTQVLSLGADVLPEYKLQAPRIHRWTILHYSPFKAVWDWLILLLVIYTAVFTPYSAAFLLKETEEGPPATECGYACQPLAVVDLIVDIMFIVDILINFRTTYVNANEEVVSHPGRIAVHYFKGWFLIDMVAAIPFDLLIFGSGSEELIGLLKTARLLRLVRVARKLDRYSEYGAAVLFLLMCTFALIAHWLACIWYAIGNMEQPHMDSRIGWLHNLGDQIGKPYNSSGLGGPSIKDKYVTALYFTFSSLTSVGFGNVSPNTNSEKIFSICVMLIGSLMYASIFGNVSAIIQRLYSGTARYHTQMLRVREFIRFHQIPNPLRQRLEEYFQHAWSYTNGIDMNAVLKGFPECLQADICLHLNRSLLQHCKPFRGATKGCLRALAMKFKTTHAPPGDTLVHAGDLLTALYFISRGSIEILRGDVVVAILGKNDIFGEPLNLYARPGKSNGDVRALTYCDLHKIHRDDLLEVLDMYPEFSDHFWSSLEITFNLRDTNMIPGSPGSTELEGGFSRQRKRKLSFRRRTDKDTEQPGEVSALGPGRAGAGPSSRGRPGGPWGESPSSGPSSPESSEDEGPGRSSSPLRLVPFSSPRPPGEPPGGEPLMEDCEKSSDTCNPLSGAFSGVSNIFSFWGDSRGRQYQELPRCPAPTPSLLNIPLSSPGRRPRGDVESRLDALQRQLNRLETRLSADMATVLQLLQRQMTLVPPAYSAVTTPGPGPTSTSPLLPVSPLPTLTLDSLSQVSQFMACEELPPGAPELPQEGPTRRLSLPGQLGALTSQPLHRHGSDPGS
Nuclear receptor subfamily 1 group I member 2 (Rattus norvegicus), sequence (Q9R1A7 whole entry, looked up): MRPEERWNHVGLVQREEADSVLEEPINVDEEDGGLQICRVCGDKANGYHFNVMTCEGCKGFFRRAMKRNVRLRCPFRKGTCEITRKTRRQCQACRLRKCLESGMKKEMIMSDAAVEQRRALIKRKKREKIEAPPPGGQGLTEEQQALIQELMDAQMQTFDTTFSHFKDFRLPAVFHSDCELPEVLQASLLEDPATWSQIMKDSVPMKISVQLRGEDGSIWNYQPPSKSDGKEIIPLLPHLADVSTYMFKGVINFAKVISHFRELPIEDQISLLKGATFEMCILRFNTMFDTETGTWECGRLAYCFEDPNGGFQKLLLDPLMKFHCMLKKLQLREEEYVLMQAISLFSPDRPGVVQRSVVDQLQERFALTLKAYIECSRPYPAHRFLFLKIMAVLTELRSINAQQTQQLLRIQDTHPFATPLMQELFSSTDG

O=C(O)Cc1ccc(-c2ccccc2)cc1
inactive: Potency [1] | Potency [2] | Potency [3] | Potency [4] | Potency [5] | max activation [6] -2.71% | Potency [7] | Potency [8] | Potency [9] | Potency [10] | Potency [11]

COCCOC
active: Potency [12] 14.6 µM | Potency [4] 13 µM
inactive: Potency [1] | Potency [3] | Potency [10]

Cc1occc1C(=O)Nc1ccc(C(=O)N2CCC(F)(F)/C(=C\C(=O)N3CCC(N4CCCCC4)CC3)c3ccccc32)cc1
active: Potency [2] 17 µM | Potency [5] 19.1 µM | Potency [9] 9.9 µM | Potency [10] 6.09 µM | Potency [11] 0.394 µM
inactive: Potency [1] | Potency [3] | outcome [13] | Potency [14]

CCCOc1ccc(S(=O)(=O)N2CCN(CC)CC2)cc1-c1nc2c(CC)n(Cc3ccccn3)nc2c(=O)[nH]1
active: Potency [5] 10.9 µM | Potency [14] 71 µM | Potency [15] 3.17 µM | Potency [10] 21.9 µM | Potency [11] 0.399 µM
inactive: Potency [1] | Potency [3] | Potency [12] | Potency [9]

CN(C(=O)C(Cl)Cl)c1ccc(OC(=O)c2ccco2)cc1
inactive: Potency [1] | Potency [2] | Potency [3] | outcome [13] | Potency [5] | Potency [16] | Potency [9] | Potency [10] | Potency [11]
active: Potency [15] 15.5 µM

CC1=NN(c2ccc(C(=O)O)cc2)C(=O)C1
active: Potency [14] 20 µM
inactive: Potency [1] | Potency [2] | Potency [3] | outcome [13] | Potency [4] | Potency [5] | Potency [15] | Potency [9] | Potency [10] | Potency [11]

CO[C@H]1C=CO[C@@]2(C)Oc3c(C)c(O)c4c(O)c(c5c(c4c3C2=O)=NC2(CCN(CC(C)C)CC2)N=5)NC(=O)/C(C)=C\C=C/[C@H](C)[C@H](O)[C@@H](C)[C@@H](O)[C@@H](C)[C@H](OC(C)=O)[C@@H]1C
active: Potency [2] 30 µM | Potency [12] 53.3 µM | Potency [5] 5.98 µM | Potency [7] 0.501 µM | Potency [8] 0.158 µM | Potency [16] 39.1 µM | Potency [14] 39.1 µM | Potency [11] 9.81 µM
inactive: Potency [1] | outcome [13] | max activation [6] -0.473% | Potency [10]

O=C(Nc1ccccc1)Nc1ccccc1
inactive: Potency [1] | Potency [2] | Potency [3] | Potency [4] | Potency [10] | Potency [11]
active: Potency [5] 4.88 µM | Potency [14] 4.5 µM | Potency [15] 22.6 µM | Potency [9] 17.9 µM

CN(C)C(=O)Nc1ccc(Oc2ccc(Cl)cc2)cc1
inactive: Potency [1] | Potency [2] | Potency [3] | outcome [13] | Potency [10]
active: Potency [5] 10.9 µM | Potency [14] 17.8 µM | Potency [15] 35.6 µM | Potency [9] 12.6 µM

Nc1ccc(C(=O)OCCCOC(=O)c2ccc(N)cc2)cc1
inactive: Potency [1] | Potency [2] | Potency [3] | Potency [4]
active: Potency [5] 54.5 µM | Potency [16] 39.9 µM | Potency [14] 17.8 µM | Potency [15] 7.1 µM | Potency [9] 7.1 µM | Potency [11] 2.24 µM

CNC(=S)NC
inactive: Potency [1] | Potency [2] | Potency [3] | outcome [13] | Potency [4] | Potency [5] | Potency [14] | Potency [15] | Potency [10] | Potency [11]
active: Potency [9] 31.7 µM

O=C(OCCOCCO)c1ccccc1Nc1cccc(C(F)(F)F)c1
inactive: Potency [1] | Potency [2] | Potency [3] | outcome [13] | max activation [6] -0.0091%
active: Potency [15] 17.4 µM | Potency [9] 12.3 µM

CNC(=O)N(c1ccccc1)c1ccccc1
active: Potency [5] 48.8 µM | Potency [16] 35.7 µM | Potency [9] 40.1 µM
inactive: Potency [1] | Potency [2] | Potency [3] | Potency [14] | Potency [15] | Potency [10] | Potency [11]

Nc1ccc(Cl)cc1[N+](=O)[O-]
active: Potency [5] 60.5 µM | Potency [9] 9.93 µM
inactive: Potency [1] | Potency [2] | Potency [3] | outcome [13] | Potency [14] | Potency [15] | Potency [10]

CCCCC/C(=C\c1ccccc1)CO
active: Potency [14] 1.76 µM | Potency [15] 39.4 µM | Potency [9] 3.94 µM
inactive: Potency [1] | Potency [2] | outcome [13] | Potency [4] | Potency [5] | Potency [11]

CNCCCC1c2ccccc2C=Cc2ccccc21
inactive: Potency [1] | outcome [13] | max activation [6] -3.85% | Potency [14] | Potency [15] | Potency [9]
active: Potency [2] 29.8 µM | Potency [7] 3.55 µM | Potency [16] 4.9 µM

C[C@]12CCC(=O)C=C1C=C[C@@H]1[C@@H]2CC[C@@]2(C)[C@H]1CC[C@@]21CCC(=O)O1
active: Potency [14] 1.1 µM
inactive: Potency [1] | Potency [2] | Potency [3] | Potency [4] | Potency [5] | max activation [6] 4.49% | Potency [7] | Potency [8] | Potency [16] | Potency [9] | Potency [10] | Potency [11]

C=CCNc1nc(NCC=C)nc(N2CCN(C(c3ccc(F)cc3)c3ccc(F)cc3)CC2)n1
active: Potency [5] 13.3 µM
inactive: Potency [1] | Potency [2] | Potency [3] | outcome [13] | Potency [4] | Potency [14] | Potency [9]

C=CC(=C)CCCC(C)(C)OC(C)=O
inactive: Potency [1] | Potency [2] | Potency [3] | outcome [13] | Potency [5] | Potency [16] | Potency [14] | Potency [15] | Potency [10] | Potency [11]

Cc1cc(O)c2c(O)c3c(O)cccc3cc2c1
inactive: Potency [1] | Potency [2] | Potency [3] | outcome [13] | Potency [4] | Potency [10]
active: Potency [5] 11.9 µM | Potency [14] 4.36 µM | Potency [15] 4.9 µM
